Source: PubChem BioAssay
HCMV inh = blocks human cytomegalovirus replication; hit rate 4.5% among 410,000; activity change, negative = inhibition, % at 57.5 µM; HFF cells, HCMV-luciferase reporter, 72 h; active compounds read low; in the data active = activity change below about -60%; inconclusive = no clear call, values can overlap the other calls; inactive = above about -39%
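Cell-based, HFFs, 1000 cells/well, 16 h 37C; cpds in DMSO + HCMV-luc, MOI 1 PFU/cell; 72 h 37C; OneGlo luminescence after 5 min RT; norm. to buffer vs Salinomycin 10uM.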
Sm TGR block = S. mansoni TGR enzyme inhibition; AID 485364; purified TGR, DTNB reduction, TNB absorbance 405 nm; Potency, µM (top dose mostly 114 µM), hits mostly inhibitors; Q962Y6; hit rate 3% among 360,000; note: nearly all actives have a fitted effect of over 60% in size
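TGR 20 nM + NADPH 100 uM (dispensed conc.), cpd preinc 15 min RT; start with NADPH (500 uM addition) then DTNB (15 mM addition). Kinetic TNB absorbance, 405 nm filter. Four-parameter Hill fit across titration.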
SARS PLP yeast = SARS-CoV PLP inhibition in yeast; hit rate 0.19% among 330,000; S. cerevisiae expressing SARS-CoV PLpro, growth rescue; Potency, µM (top dose mostly 32.9 µM), usual class: activators; calls by dose curve; note: nearly all actives have a fitted effect of over 55% in size
Pf growth 96h = inhibits malaria parasite growth, 96 h; P. falciparum luciferase reporter growth, 96 h; Potency, µM (highest dose often 28.7 µM), actives largely listed as inhibitors; hit rate 6.9% among 320,000; AID 504834
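Two-generation exposure (96 h) targets delayed-death phenotype. Reporter parasites carrying integrated firefly luciferase, in red cells at 2% hematocrit and 0.05% parasitemia final, kept at 37 C, 5% CO2; luminescence loss indicates inhibition.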
Pf growth 48h = P. falciparum growth inhibition at 48 hours (one generation) | AID 504832 | Potency, µM (titrated, usually from 28.7 µM), usual class: inhibitors | P. falciparum luciferase growth in erythrocytes, 48 h | hit rate 5.9% among 310,000
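Luciferase-expressing P. falciparum in infected erythrocytes (2% hematocrit, 0.1% parasitemia final) in RPMI 1640/0.5% Albumax were exposed to compound for 48 hours at 37 C, 5% CO2; growth read as luminescence.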
HCV inhibitor = inhibitors of hepatitis C virus infection; Potency, µM (top dose mostly 41.8 µM), hits mostly inhibitors; hit rate 3.4% among 340,000; Huh7.5.1 HCVcc-Cre infection, luciferase reporter, 44 h; AID 651820
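Cells seeded at 1,000/well and cultured 4 h, then compounds added followed by HCVcc-Cre virus (~0.5 moi). After 44 h further culture, luciferase substrate was added, plates held 15 min at room temperature, and luminescence read for 15 sec.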
Numbers stand for hits. An excerpt weighted towards active compounds, which were near 15% of everything screened. Unless noted, calls come from the whole dose curve; as a rule, active = well fitted curve in the direction sought with a large enough effect; inconclusive = small, poorly fitted or top-dose-only effect, or another doubt; inactive = no such curve, though single readings can be large; an effect the other way counts as inactive or inconclusive.

What do the screens show for `O=C1C2C3C=CC(C4CC34)C2C(=O)N1/N=C/c1ccc([N+](=O)[O-])o1` (configuration not stated)?
HCMV inh: inconclusive; Sm TGR block: inactive; SARS PLP yeast: inactive; Pf growth 96h: inactive; Pf growth 48h: inactive; HCV inhibitor: 11µM

How did COc1ccc(NC(=S)N2CCN(S(=O)(=O)c3ccc(C)cc3)CC2)cc1 do in these assays?
HCMV inh: -60.6; Sm TGR block: inactive; SARS PLP yeast: inactive; Pf growth 96h: inactive; Pf growth 48h: inconclusive; HCV inhibitor: inactive

How did Cc1nn(-c2ccc(Cl)cc2)c(N)c1C(O)(CSc1nccn1C)C(F)(F)F (configuration not stated) do in these assays?
HCMV inh: inactive; Sm TGR block: inactive; SARS PLP yeast: inactive; Pf growth 96h: inactive; Pf growth 48h: inconclusive; HCV inhibitor: inactive

Results for Cc1cc(C(=O)CN2C(=O)C(=O)N(Cc3ccccc3)C2=O)c(C)n1CC1COc2ccccc2O1 (configuration not stated) ?
HCMV inh: inactive; Sm TGR block: inactive; SARS PLP yeast: inactive; Pf growth 96h: inconclusive; Pf growth 48h: inconclusive; HCV inhibitor: 11µM

What do the screens show for `Cc1cccc(C)c1NC(=O)CSc1ncc2c(n1)-c1ccc(Cl)cc1N(Cc1ccccc1)S2(=O)=O`?
HCMV inh: -99; Sm TGR block: inactive

How did O=C(O)c1cccc(N/N=C/C2=C(Cl)c3cc(Cl)ccc3SC2)c1 do in these assays?
HCMV inh: inactive; Sm TGR block: inconclusive; SARS PLP yeast: inactive; Pf growth 96h: 8.3µM; Pf growth 48h: inactive; HCV inhibitor: inactive

Results for COc1ccc(NC(=O)CCCSc2nc(-c3ccco3)cc(C(F)(F)F)n2)cc1OC ?
HCMV inh: inactive; Sm TGR block: inactive; SARS PLP yeast: inactive; Pf growth 96h: inactive; Pf growth 48h: inactive; HCV inhibitor: 16µM

Results for Cc1ccc(C(=O)NCCn2cc(SCC(=O)N3CCOCC3)c3ccccc32)cc1 ?
HCMV inh: -63; Sm TGR block: inactive; SARS PLP yeast: inactive; Pf growth 96h: inactive; Pf growth 48h: inactive; HCV inhibitor: inactive

Results for Cc1ccc(S(=O)(=O)Nc2c(C)n(C)n(-c3ccccc3)c2=O)cc1C(=O)OC(C)C(=O)c1ccccc1 (configuration not stated) ?
HCMV inh: inactive; HCV inhibitor: inactive

What do the screens show for `O=C(NC(=S)Nc1ccccc1N1CCCCC1)c1ccc(F)cc1Cl`?
HCMV inh: inactive; Sm TGR block: inactive; SARS PLP yeast: inactive; Pf growth 96h: inconclusive; Pf growth 48h: 11.7µM

Results for CC(C)C[C@H]1COc2cccc(NCCO)c2S(=O)(=O)N1 ?
HCMV inh: inactive

How did COc1cccc(C(=O)N2CCc3cc(OC)c(OC)cc3C2COc2ccc3c(C)cc(=O)oc3c2)c1 (configuration not stated) do in these assays?
HCMV inh: inactive; Sm TGR block: inactive

What do the screens show for `CCN1C(=NCc2cccc(Cl)c2)N[C@@H](c2cccc(F)c2)C(C(=O)OC)=C1C`?
HCMV inh: inactive; Sm TGR block: inactive; SARS PLP yeast: inactive; Pf growth 96h: inconclusive; Pf growth 48h: inconclusive; HCV inhibitor: inactive

How did O=C(Cn1ncc(Cl)c(Cl)c1=O)NC(=O)NC1CCCCC1 do in these assays?
HCMV inh: -94; SARS PLP yeast: inactive; HCV inhibitor: 0.63µM

How did CSc1ccccc1C(=O)N1CCCCC1 do in these assays?
HCMV inh: inactive; Sm TGR block: inactive; SARS PLP yeast: inactive; Pf growth 96h: inconclusive; Pf growth 48h: inactive; HCV inhibitor: inactive

Results for Clc1ccc(OCCOCCNCc2ccccc2)cc1Cl ?
HCMV inh: inactive; Sm TGR block: inactive; SARS PLP yeast: inactive; Pf growth 96h: 13.1µM; Pf growth 48h: inactive; HCV inhibitor: inactive

How did CC(C(=O)NC1CCCCC1)N1CCN(S(=O)(=O)c2cccs2)CC1 (configuration not stated) do in these assays?
HCMV inh: inactive; Sm TGR block: inactive; SARS PLP yeast: inactive; Pf growth 96h: inactive; Pf growth 48h: inactive; HCV inhibitor: inactive

What do the screens show for `Cc1ccc(-c2noc(CNS(=O)(=O)c3ccccc3)n2)cc1`?
HCMV inh: inactive; Sm TGR block: inactive; SARS PLP yeast: inactive; Pf growth 96h: inactive; Pf growth 48h: inactive; HCV inhibitor: inactive

How did NC(N)=NC(=O)c1nc(Cl)c(N2CCCCCC2)nc1N do in these assays?
HCMV inh: inactive; Sm TGR block: inactive; Pf growth 96h: 9.3µM; Pf growth 48h: 4.7µM; HCV inhibitor: inconclusive

What do the screens show for `O=[N+]([O-])c1cccc(-c2csc(N/N=C/c3cccc(O)c3)n2)c1`?
HCMV inh: inactive; Sm TGR block: inactive; SARS PLP yeast: inactive; Pf growth 96h: inactive; Pf growth 48h: inactive; HCV inhibitor: inconclusive

Results for Cc1ccc(NC(=O)C2CCCN2C(=O)OC(C)(C)C)cc1C (configuration not stated) ?
HCMV inh: inactive; Sm TGR block: inactive; SARS PLP yeast: inactive; Pf growth 96h: inconclusive; Pf growth 48h: inconclusive; HCV inhibitor: inactive

What do the screens show for `O=C(CCN1CCc2ccccc2C(c2ccccc2)C1)c1ccc2c(c1)OCCO2` (configuration not stated)?
HCMV inh: inactive; Sm TGR block: 0.56µM; SARS PLP yeast: inactive; Pf growth 96h: inactive; HCV inhibitor: inconclusive

Results for CCCCC(O)(CCN1CCOCC1)c1ccc(Cl)cc1 (configuration not stated) ?
HCMV inh: inactive; Sm TGR block: 35µM; SARS PLP yeast: inactive; Pf growth 96h: inconclusive; HCV inhibitor: inactive

How did COC(=O)c1ccc(S(=O)(=O)NC(C)(C)C)n1C do in these assays?
HCMV inh: inactive; Sm TGR block: inactive; SARS PLP yeast: inactive; Pf growth 96h: inactive; Pf growth 48h: inactive; HCV inhibitor: inactive

How did COc1ccc(NC(=O)N2CCN(c3cc(-c4noc(C)n4)ccc3C)CC2)c(OC)c1 do in these assays?
HCMV inh: inactive; Sm TGR block: inactive

How did Cc1ccc(CCNC(=O)CCS(=O)(=O)c2ccc3c(c2)oc(=O)n3C)cc1 do in these assays?
HCMV inh: inactive; Sm TGR block: inactive; SARS PLP yeast: inactive; Pf growth 96h: inconclusive; Pf growth 48h: inactive; HCV inhibitor: inactive

What do the screens show for `CC(=O)NC(c1ccc([N+](=O)[O-])cc1)c1c(O)ccc2ccccc12` (configuration not stated)?
HCMV inh: inactive; SARS PLP yeast: inactive; Pf growth 96h: inactive; Pf growth 48h: inconclusive; HCV inhibitor: inactive

How did CC(C)Oc1ccc(CNS(=O)(=O)c2csc(C(N)=O)c2)cc1 do in these assays?
HCMV inh: inconclusive; Sm TGR block: inactive; SARS PLP yeast: inactive; Pf growth 96h: inactive; Pf growth 48h: 6.6µM; HCV inhibitor: inconclusive

What do the screens show for `O=C1C(Cc2ccc(F)cc2)SC(=Nc2ccccc2)N1c1ccccc1` (configuration not stated)?
HCMV inh: inactive; Sm TGR block: inactive; SARS PLP yeast: inactive; Pf growth 96h: inconclusive; Pf growth 48h: 10µM; HCV inhibitor: inactive
